A number with no mark means an inactive call. Inconclusive results are not listed. The source made the active and inactive calls. The call rests on the fitted dose curve; in most records, active means well fitted curve in the direction sought with a large enough effect; inconclusive means small, poorly fitted or top-dose-only effect, or another doubt; inactive means no such curve, though single readings can be large; an effect the other way counts as inactive or inconclusive.

Assay [1] concerns the target Glutathione peroxidase 1 (Homo sapiens) (UniProt P07203). Briefly: Primary qHTS Assay for Inhibitors of Recombinant Selenoprotein Glutathione Peroxidase 1 (GPX1) (AID 1845191). Further: nearly all actives have a fitted effect of over 65% in size. On activity, negative = inhibition: on the % scale 0 is the no-effect control and ±100 the full control effect. The essentials: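 GPX1 10 nM, GR 100 nM, GSH 1 mM, NADPH 0.5 mM, CHP 0.5 mM (final). 30-min cpd preincubation, RT. Ex340/Em450 read t=0, t=15 min.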
A general note: Quantitative high-throughput screening tests each substance at several concentrations.

Assay [2] deals with Phospholipid hydroperoxide glutathione peroxidase GPX4 (Homo sapiens) (UniProt P36969). Briefly: Primary qHTS Assay for Inhibitors of Recombinant Selenoprotein Glutathione Peroxidase 4 (GPX4) (AID 1845192). Further: series mostly up to about 50 µM; on the % scale 0 is the no-effect control and ±100 the full control effect; nearly all actives have a fitted effect of over 65% in size. The essentials:
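qHTS, GR-coupled: GPX4 200 nM + cpd 30 min RT → GSH 1 mM, NADPH 0.5 mM, GR 100 nM → CHP 0.5 mM start; fluor 340/450 at t0 and t15 min; no-enzyme wells as control.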

Assay [3] concerns the target Luciferin 4-monooxygenase (Photinus pyralis) (UniProt P08659). Description: Primary firefly luciferase (FLuc) qHTS assay for identification of artifact compounds. (AID 1845220). Further: nearly all actives have a fitted effect of over 60% in size. Further: potency means the concentration at half of the fitted maximal effect.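 On activity change, negative = inhibition: series mostly up to about 54 µM; plate controls were DMSO vehicle for no effect and no enzyme for full effect.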 The essentials:
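qHTS, 15 min compound preincubation with substrate (10 uM luciferin, 10 uM ATP) at RT, then 10 nM FLuc; 5 min; luminescence; % inhibition vs no-enzyme/DMSO controls, 4-parameter Hill fit.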

Assay [4] is described as follows: Primary fluorescence-based thiol-reactive (MSTI) qHTS assay for identification of artifact compounds. (AID 1845221). Further: nearly all actives have a fitted effect of over 65% in size. Further: potency means the concentration at half of the fitted maximal effect.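 On activity change, negative = thiol reactive: series mostly up to about 54 µM; thiol-reactive compounds lower the probe fluorescence signal.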 The essentials: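 In PBS pH 7.4 with 2% DMSO, each compound met 4 uM MSTI for one hour at ambient temperature, shielded from light, before fluorescence detection.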
The test system of assay [5] is Nanoluciferase (engineered Oplophorus gracilirostris luciferase). Briefly: Primary Nanoluciferase (NLuc) qHTS assay for identification of artifact compounds. (AID 1845222). Further: series mostly up to about 54 µM. The essentials: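 Luminescence read-out of secreted NLuc in S16 cell conditioned medium (1:55); compounds tested with 15 min RT preincubation, then Nano-Glo substrate 1:100, 5 min. % inhibition vs no-enzyme and DMSO controls, 4-parameter Hill fit.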

Phospholipid hydroperoxide glutathione peroxidase GPX4 (Homo sapiens), sequence (P36969 whole entry, looked up): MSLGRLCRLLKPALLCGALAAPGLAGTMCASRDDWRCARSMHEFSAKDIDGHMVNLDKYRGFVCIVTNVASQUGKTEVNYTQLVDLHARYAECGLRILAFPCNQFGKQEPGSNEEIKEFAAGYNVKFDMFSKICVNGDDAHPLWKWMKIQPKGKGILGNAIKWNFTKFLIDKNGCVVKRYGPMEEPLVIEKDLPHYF
Glutathione peroxidase 1 (Homo sapiens), sequence (P07203 whole entry, looked up): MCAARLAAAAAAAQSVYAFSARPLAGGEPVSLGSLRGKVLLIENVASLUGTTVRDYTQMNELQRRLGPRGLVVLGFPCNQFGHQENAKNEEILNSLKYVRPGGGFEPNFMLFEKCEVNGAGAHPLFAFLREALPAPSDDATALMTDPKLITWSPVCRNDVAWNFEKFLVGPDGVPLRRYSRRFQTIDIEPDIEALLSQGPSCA

Regarding `COc1cccc(C(=O)NCCNc2nc3cc(C)cc(C)c3cc2C#N)c1`, the Potency result in assay [1], in assay [2], in assay [3], in assay [4] and in assay [5] was “inactive” each time.
`CC(=O)O[C@@H]1[C@H](O[C@@H]2OC[C@](O)(CO)[C@H]2O)[C@@H](O[C@@H]2O[C@@H](C)[C@H](O)[C@@H](O[C@@H]3O[C@H](CO)[C@@H](O)[C@H](O)[C@H]3O)[C@H]2O)[C@H](OC(=O)[C@]23CCC(C)(C)C[C@H]2C2=CCC4[C@@]5(C)C[C@H](O)[C@H](O[C@@H]6O[C@H](C(=O)O)[C@@H](O)[C@H](O)[C@H]6O)[C@@](C)(C(=O)O)C5CC[C@@]4(C)[C@]2(C)CC3)O[C@@H]1C` (stereo not given in full): the Potency entry in assay [1] and in assay [2] was “inactive” in each case. The outcome in assay [3] was “inactive [at 11.6 µM]”. In addition, the activity change, negative = thiol reactive in assay [4] was 238% [at 11.5 µM]. In assay [5], the activity, negative = inhibition is 0% [at 11.6 µM].
In the case of `C[C@@H]1O[C@@H](O[C@H]2[C@H](O)[C@@H](O)[C@H](OC[C@H]3O[C@@H](OC(=O)[C@]45CCC(C)(C)C[C@H]4C4=CCC6[C@@]7(C)C[C@@H](O)[C@H](O)[C@@](C)(CO)C7[C@H](O)C[C@@]6(C)[C@]4(C)CC5)[C@H](O)[C@@H](O)[C@@H]3O)O[C@@H]2CO)[C@H](O)[C@H](O)[C@H]1O` (stereo not given in full), the Potency entry in assay [1] and in assay [2] was “inactive” throughout. Also, the activity change, negative = inhibition in assay [3] is 0.345% [at 11.6 µM]. In addition, the activity change, negative = thiol reactive in assay [4] was 224% [at 11.5 µM]. Further, the activity, negative = inhibition in assay [5] is 1.41% [at 11.6 µM].
As to `C=C1C(=O)O[C@@H]2/C=C(\C)CC/C=C(\C(=O)O[C@@H]3O[C@H](CO)[C@@H](O)[C@H](O)[C@H]3O)CC[C@@H]12`, the Potency result in assay [1], in assay [2], in assay [3] and in assay [5] was “inactive” in each case. Also, the Potency in assay [4] was 4.12 µM (active).
For the molecule `CC1(C)CC[C@]2(C(=O)O)CC[C@]3(C)C(=CCC4[C@@]5(C)CC[C@H](O[C@@H]6O[C@H](C(=O)O)[C@@H](O)[C@H](O[C@@H]7O[C@H](CO)[C@H](O)[C@H](O)[C@H]7O)[C@H]6O[C@@H]6O[C@H](CO)[C@@H](O)[C@H](O)[C@H]6O)C(C)(C)C5CC[C@]43C)[C@@H]2C1` (stereo not given in full), the Potency result in assay [1] and in assay [2] was “inactive” each time. In addition, in assay [3], the activity change, negative = inhibition is -14.9% [at 6.45 µM]. Also, in assay [4], the activity change, negative = thiol reactive was 227% [at 6.41 µM]. Also, in assay [5], the activity, negative = inhibition is -1.21% [at 6.45 µM].
For `C/C=C/C=C/C1=C2C(=O)C3(C)C4C(C(=O)CC(O)/C=C/C)=C(O1)C1(C)C2C2(C)OC1(O)C4(C)OC23O` (stereo not given), the Potency entry in assay [1], in assay [2], in assay [3] and in assay [5] was “inactive” throughout. The Potency in assay [4] is 5.82 µM (active).
For `O=C(OC[C@H]1O[C@@H](Oc2ccccc2CO)[C@H](O)[C@@H](O)[C@@H]1O)c1ccccc1`, the Potency entry in assay [1], in assay [2], in assay [3] and in assay [5] was “inactive” each time. Also, the Potency in assay [4] is 10.4 µM (active).
For `CC(=O)O[C@@H]1C=C2[C@H](CC[C@@]3(C)[C@@]2(O)CC[C@H]2Cc4c([nH]c5ccccc45)[C@@]23C)O[C@@H]1C(C)(C)O`, the Potency entry in assay [1], in assay [2], in assay [3] and in assay [5] was “inactive” throughout. Moreover, the Potency in assay [4] is 4.12 µM (active).
Take `CC1(C)CC[C@]2(C(=O)O[C@@H]3O[C@H](CO)[C@@H](O)[C@H](O)[C@H]3O)CC[C@]3(C)C(=CCC4[C@@]5(C)CC[C@H](O[C@@H]6O[C@H](C(=O)O)[C@@H](O)[C@H](O)[C@H]6OC6OC(CO)C(O)C(O)C6O)C(C)(C)C5CC[C@]43C)[C@@H]2C1` (stereo not given in full): the Potency result in assay [1] and in assay [2] was “inactive” in each case. Besides, the activity change, negative = inhibition in assay [3] is 1.1% [at 11.6 µM]. Further, the activity change, negative = thiol reactive in assay [4] was 43.7% [at 11.5 µM]. In addition, the activity, negative = inhibition in assay [5] is 0.31% [at 11.6 µM].
For the molecule `O=C(OCC1=CC(Cl)C(O)C(OC(=O)c2ccccc2)C1O)c1ccccc1` (stereo not given), the Potency result in assay [1], in assay [2], in assay [3], in assay [4] and in assay [5] was “inactive” each time.
As to `CC1=C2C[C@@]3(C)[C@@H](CCC[C@@H]3C)C[C@@]2(O)OC1=O`, the Potency entry in assay [1], in assay [2], in assay [3], in assay [4] and in assay [5] was “inactive” each time.
For the molecule `CC(C)=CCC[C@](C)(O[C@@H]1O[C@H](CO[C@@H]2O[C@@H](CO)[C@H](O)[C@H]2O)[C@@H](O)[C@H](O)[C@H]1O)[C@H]1CC[C@]2(C)[C@@H]1[C@H](O)C[C@@H]1[C@@]3(C)CC[C@H](O[C@@H]4O[C@H](CO)[C@@H](O)[C@H](O)[C@H]4O[C@@H]4O[C@H](CO)[C@@H](O)[C@H](O)[C@H]4O)C(C)(C)[C@@H]3CC[C@]12C`, the Potency result in assay [1], in assay [2], in assay [3], in assay [4] and in assay [5] was “inactive” each time.
As for `C=C(C(=O)O)[C@@H]1CC[C@@]2(C)CC[C@@H](O)C(=C)C2C1` (stereo not given in full), the Potency entry in assay [1], in assay [2], in assay [3] and in assay [5] was “inactive” in each case. The Potency in assay [4] was 23.8 µM (active).
With `CC(=O)O[C@@H](C[C@@H]1C=C(C)C(=O)O1)[C@H](C)[C@H]1CCC2[C@@]3(C)CC[C@H](O[C@@H]4O[C@H](CO)[C@@H](O)[C@H](O)[C@H]4O[C@@H]4O[C@@H](C)[C@H](O)[C@@H](O)[C@H]4O)C(C)(C)C3CC[C@@]2(C)[C@@]12COC(=O)C2` (stereo not given in full), the Potency result in assay [1] and in assay [2] was “inactive” each time. Besides, the activity change, negative = inhibition in assay [3] is -7.53% [at 11.6 µM]. In assay [4], the activity change, negative = thiol reactive was 32.4% [at 11.5 µM]. Further, the activity, negative = inhibition in assay [5] was -4.12% [at 11.6 µM].
As to `O=C(OC[C@H]1O[C@@H](Oc2ccccc2COC(=O)C2(O)C=CCCC2O)[C@H](O)[C@@H](O)[C@@H]1O)c1ccccc1` (stereo not given in full), the Potency result in assay [1], in assay [2], in assay [3] and in assay [5] was “inactive” throughout. For the same molecule, the Potency in assay [4] was 5.19 µM (active).
Take `C/C(=C\CC/C(C)=C/CC[C@]1(C)CCc2cc(O)cc(C)c2O1)CC/C=C(\C)C(=O)O`: the Potency entry in assay [1], in assay [2], in assay [3] and in assay [5] was “inactive” throughout. Moreover, the Potency in assay [4] was 4.62 µM (active).
Turning to `C/C(=C\CCC(C)C1CC(O)C2(C)C3CCC4C(C)(C)C(OC5OCC(O)C(O)C5O)CCC45CC35CC(O)C12C)C(=O)O` (stereo not given), the Potency entry in assay [1], in assay [2], in assay [3], in assay [4] and in assay [5] was “inactive” each time.
Take `COc1ccc(C2COc3cc(O)ccc3C2)c(O)c1OC` (stereo not given): the Potency entry in assay [1], in assay [2], in assay [4] and in assay [5] was “inactive” throughout. Besides, in assay [3], the Potency is 19 µM (active).
Consider `CC(=O)O[C@H]1[C@H](O[C@H]2CC[C@]34C[C@]35CC[C@]3(C)[C@@H]([C@@]6(C)CC[C@@H](C(C)(C)O)O6)[C@@H](O)C[C@@]3(C)[C@@H]5C[C@H](O[C@@H]3O[C@H](CO)[C@@H](O)[C@H](O)[C@H]3O)[C@H]4C2(C)C)OC[C@@H](OC(C)=O)[C@@H]1O`, for which the Potency result in assay [1], in assay [2], in assay [3], in assay [4] and in assay [5] was “inactive” in each case.
`CC1CC2(O)OC(=O)C3=C2C(CCC3)[C@@]12C[C@@H](c1ccoc1)OC2=O` (stereo not given in full): the Potency result in assay [1], in assay [2], in assay [3] and in assay [5] was “inactive” throughout. The Potency in assay [4] was 4.65 µM (active).

The values above are taken from PubChem BioAssay (NCATS).
